Data taken from PubChem BioAssay AID651813 (National Center for Advancing Translational Sciences (NCATS), 2012).
Out of some 2,100 compounds screened, about 1,100 (52%) were called active. Not shown: some 27% with an inconclusive outcome. The set was probably picked from earlier hits. Some of the results follow. Values without a mark were called inactive. Calls come from the whole dose curve; as a rule, active = well fitted inhibition curve with a large enough effect; inconclusive = small, poorly fitted or top-dose-only effect; inactive = no such curve, though single readings can be large or run the other way.

Each molecule was assayed against DNA dC->dU-editing enzyme APOBEC-3G (Homo sapiens) (UniProt Q9HC16) (assay: qHTS for inhibitors of Vif-A3G interactions: Cherry picks counterscreen). Settings: HeLa A3G-eYFP + Vif (tagged APOBEC3G with the HIV-1 protein that degrades it), eYFP fluorescence, 24 h.
Method in brief: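 HeLa cells stably expressing A3G-eYFP and Vif were treated for 24 h at 37 deg C with compounds at several concentrations; yellow fluorescence (Ex 488 nm, Em 500-530 nm) read by Acumen Explorer, MG132 as positive control.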
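Note: hits raise yellow fluorescence by blocking Vif-driven A3G-eYFP degradation; nearly all actives have a fitted effect of over 70% in size.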
Potency is the fitted concentration of half-maximal effect.
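Throughout, for max response: max response given as percent of control signal.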

Chain of DNA dC->dU-editing enzyme APOBEC-3G (Homo sapiens) (Q9HC16 whole entry, looked up): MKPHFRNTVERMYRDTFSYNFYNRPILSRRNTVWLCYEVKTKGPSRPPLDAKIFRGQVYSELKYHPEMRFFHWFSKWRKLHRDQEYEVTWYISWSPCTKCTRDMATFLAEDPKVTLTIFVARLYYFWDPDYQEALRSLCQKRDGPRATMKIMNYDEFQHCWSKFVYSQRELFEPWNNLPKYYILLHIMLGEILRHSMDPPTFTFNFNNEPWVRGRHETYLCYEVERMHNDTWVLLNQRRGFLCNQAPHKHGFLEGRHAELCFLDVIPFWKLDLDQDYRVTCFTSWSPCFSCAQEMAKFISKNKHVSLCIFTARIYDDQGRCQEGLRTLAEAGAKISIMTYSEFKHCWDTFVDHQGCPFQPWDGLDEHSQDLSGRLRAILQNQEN

Structure (SMILES) | Potency | max response
Cc1ccc(N2C(=O)[C@@H]3[C@H](C2=O)[C@H]2C=C(C(=O)c4ccccc4)C=CN2[C@@H]3C(=O)c2ccc(Cl)cc2)cc1 |  | -6.73%
O=[N+]([O-])c1cc(-c2nc(-c3ccccc3)no2)ccc1NCc1ccco1 | 10.3 µM (active) | 
Cc1ccc(CNC(=O)Cc2ccc(-n3cccc3)cc2)cc1 | 1.98 µM (active) | 
Cc1cc(C)cc(C(=O)N2CC(=O)Nc3ccccc32)c1 | 0.704 µM (active) | 
COc1cccc(/C=N/n2c(C3CCCCC3)n[nH]c2=S)c1O |  | 12.3%
COc1ccccc1N1CCN(c2ncnc3c2oc2ccccc23)CC1 | 3.14 µM (active) | 
Cc1ccc(/C=C2/CNC/C(=C/c3ccc(C)cc3)C2=O)cc1 | 5.59 µM (active) | 
CCN(CC)C(=O)Cn1c(=O)n(-c2ccccc2)c(=O)c2c3c(sc21)CCC3 |  | -20.5%
COc1cc2c(cc1OC)CN(C(=O)c1ccc3nc[nH]c3c1)CC2 | 14 µM (active) | 
O=c1[nH]c(-c2cccnc2)nc2sc(-c3ccccc3)cc12 | 0.627 µM (active) | 
c1ccc(N=NC2=NN(c3ccccc3)CS2)cc1 |  | 20.9%
COc1ccc(S(=O)(=O)Nc2cccc(-c3ccc4nncn4n3)c2)cc1F | 4.44 µM (active) | 
Cc1ccc(/C=N/NC(=O)CCCOc2ccc(Cl)cc2Cl)cc1 | 7.9 µM (active) | 
O=C1CN(C(=O)c2cc(Br)c(Br)s2)c2ccccc2N1 | 12.5 µM (active) | 
N#C/C(=C/c1ccc(N2CCCCCC2)o1)c1cccc(F)c1 | 4.61 µM (active) | 
COc1cc(SC)ccc1C(=O)N1CCN(c2ccccc2OC)CC1 | 5.59 µM (active) | 
COCc1ccc(O)c2ncccc12 |  | 15.6%
Cc1ccc(C(=O)CSc2nc(-c3ccccc3)ccc2C#N)cc1 | 10.3 µM (active) | 
COc1ccc(/C=N/NC(=O)c2cccnc2)cc1COc1ccc(NC(C)=O)cc1 | 12.5 µM (active) | 
CC(C)n1cc(/C=C2\NC(=O)N(c3cccc(Cl)c3)C2=O)c2ccccc21 | 14 µM (active) | 
COc1ccccc1C(=O)N1CCN(c2cccc(Cl)c2)CC1 | 1.4 µM (active) | 
CCN(CC)c1ccc(/C=N/N=C(N)N)c(O)c1 | 5.59 µM (active) | 
O=C(N/N=C/c1ccc(Cl)cc1)c1cc2c(s1)-c1ccccc1CC2 | 7.04 µM (active) | 
COc1ccc(NC(=O)C2(C)Cc3c(-c4cccc(NC(C)=O)c4)ccnc3O2)cn1 (centres undefined) | 1.98 µM (active) | 

Structure (SMILES) | Potency | max response
Cc1sc(-c2cc3c([nH]c2=O)CC(c2ccccc2)CC3=O)nc1-c1ccc(Cl)cc1 (centres undefined) | 1.3 µM (active) | 
Cc1ccc(S(=O)(=O)N2CCN(C(=O)CSC(=S)N3CCCC3)CC2)c(C)c1 |  | -17.2%
COc1ccccc1C=CC(=O)C=Cc1ccccc1OC | 6.27 µM (active) | 
COCCOC(=O)c1[nH]c2c(c1C)C(=O)CC(c1ccccc1)C2 (centres undefined) | 0.994 µM (active) | 
CCc1ccc(CNC(=O)Cc2ccc(NC(=O)C3=C(C)OCCS3)cc2)cc1 | 0.886 µM (active) | 
CN(C)c1ccc(/C=C/c2ccnc3ccccc23)cc1O | 20.6 µM (active) | 
O=c1c(Cl)c2oc3ccccc3nc-2c2ccccc12 | 10.3 µM (active) | 
Cc1cccc(C)c1OCCNC(=O)C(=O)NCc1ccco1 | 2.8 µM (active) | 
COc1ccc2nc(N3C(=O)/C(=C/c4ccccc4)NC3=S)sc2c1 | 11.6 µM (active) | 
COc1ccc(/C=C(/C(=O)c2cccs2)N2C=CC=CC2=C(C#N)C#N)cc1 | 15.8 µM (active) | 
COc1ccc(NC(=O)c2c(Cl)n(C)c3ccccc23)cc1 | 14 µM (active) | 
COc1cc(N2CCCC2)c(OC)cc1/C=C1/NC(=S)NC1=O |  | 60.5%
CC[n+]1ccccc1/C=C1\Sc2ccc(C)cc2N1C | 20.6 µM (active) | 
CC[n+]1c(C=C2C=C(C)OC(C)=C2)sc2ccccc21 | 4.11 µM (active) | 
COC(=O)CCS(=O)(=O)c1nc(-c2ccccc2)cc(C(F)(F)F)n1 | 12.5 µM (active) | 
CN(C)c1ccc(/C=C2/C[N+](C)(C)C/C(=C/c3ccc(N(C)C)cc3)C2=O)cc1 | 8.2 µM (active) | 
COc1ccc(NC(=S)NN(C)C(=S)Nc2ccc(OC)cc2)cc1 | 6.27 µM (active) | 
Cc1cccc(-n2c(N)c(-c3nc4ccccc4n3C)c3nc4ccccc4nc32)c1 |  | -1.87%
CCOC(=O)c1ccc(NC(=S)NC(=O)C2CCCC2)cc1 |  | -2.63%
Cc1ccc(C(=O)N/C(=C/c2ccc(-c3ccc([N+](=O)[O-])cc3)o2)C(=O)NCCCN(C)C)cc1 | 15.8 µM (active) | 
COc1ccc(C2=NOC(C(=O)NCc3ccc(F)cc3)C2)cc1 (centres undefined) |  | -20.8%
C=CCN1C(=O)/C(=C\C=C2\N(C)c3ccccc3C2(C)C)SC1=S | 0.291 µM (active) | 
CCCN1C(=O)S/C(=C\c2ccc(N3CCOCC3)o2)C1=O | 2.23 µM (active) | 
CCn1c(SCC(=O)Nc2cccc(O)c2)nc2c1c(=O)n(C)c(=O)n2C |  | -1.18%

Structure (SMILES) | Potency | max response
O=C(N/N=C\C=C\c1ccc([N+](=O)[O-])o1)c1cccs1 | 14 µM (active) | 
CC(=O)/C(=C\N(C)C)Sc1ccc(Cl)cc1 |  | 12%
O=[N+]([O-])c1ccccc1SNc1ccccc1 |  | -7.81%
C[C@@H]1O[C@@H](O[C@@H]2C(=O)c3c(O)cc(O)cc3O[C@H]2c2ccc(O)c(O)c2)[C@H](O)[C@H](O)[C@H]1O |  | -0.692%
O=C(Cn1cnc2c(cnn2-c2ccc(F)cc2)c1=O)NCc1ccco1 | 17.7 µM (active) | 
CC1CC(C)CN(CC(=O)c2c[nH]c3ccccc23)C1 (centres undefined) | 18.4 µM (active) | 
Cc1ccc(Cn2c(SCc3ccc(C(=O)NC4CCCC4)cc3)nc3ccncc32)cc1 |  | -1.29%
CCOC(=O)c1c(Nc2ccc(Cl)cc2)sc(/C=C2\C=Nc3ccccc32)c1O | 20.6 µM (active) | 
N=c1n(CC(=O)c2ccc([N+](=O)[O-])cc2)c2ccccc2n1Cc1ccccc1 | 20.6 µM (active) | 
Cc1ccc(C=NNC(=O)c2cc(-c3cccnc3)nc3ccccc23)o1 | 15.8 µM (active) | 
COc1ccc(NS(=O)(=O)c2cc(NC(=O)c3ccc(=O)[nH]c3)ccc2N2CCCC2)cc1 | 5.59 µM (active) | 
COc1ccc2c(c1)c1nc3ccccc3nc1n2CC(=O)OC(C)C |  | -18.3%
O=C(Cc1n[nH]c(=O)c2ccccc12)OCC(=O)c1ccc2c(c1)OCCO2 | 2.8 µM (active) | 
COc1ccc(S(=O)(=O)N2c3ccccc3OCC2CC(=O)O)cc1 (centres undefined) | 12.5 µM (active) | 
Cc1sc(NC(=O)c2sc3nc4c(C)cccc4cc3c2N)c(C#N)c1C | 17.7 µM (active) | 
COc1cc2cc(-c3ccc(OC)c(OC)c3C)nc(N)c2cc1OC | 2.8 µM (active) | 
C/C(=N\NC(=O)C(C)n1nc(C)c([N+](=O)[O-])c1C)c1ccccc1O (centres undefined) |  | 3.13%
CCC(C)Sc1cc(-c2nc3ccccn3c2NC2CCCCC2)ccc1OC (centres undefined) |  | 6.89%
CC(=O)Nc1ccc(-c2ccnc3c2CC(C(=O)NCc2ccccc2)O3)cc1 (centres undefined) | 0.444 µM (active) | 
COc1cc(/C=C2\SC(=Nc3ccccc3)NC2=O)cc(Cl)c1O | 3.66 µM (active) | 
Cc1[nH]c2ccccc2c1/C=C/c1cc[n+](C)cc1 | 0.994 µM (active) | 
CC1(C(=O)NCc2ccccc2)Cc2c(-c3cccc(C(N)=O)c3)ccnc2O1 (centres undefined) | 6.27 µM (active) | 
N#C/C(=C/c1ccc(N2CCCCCC2)o1)c1ccc(Cl)cc1 | 2.91 µM (active) | 
Cc1nonc1NC(=O)CSc1nc2c(C)cccc2cc1C#N | 20.6 µM (active) | 

Structure (SMILES) | Potency | max response
COC(=O)Nc1ccc(S(=O)(=O)N2CCCc3ccccc32)cc1 | 3.53 µM (active) | 
CCN1/C(=C/c2cc[n+](C)cc2)C=Cc2cc(C)ccc21 | 23.1 µM (active) | 
COCCNC(=S)NN=C1CCCCCC1 |  | 0.0981%
CCOC(=O)c1ccc(NC(=O)CSc2nc(-c3cccs3)cc(C(F)(F)F)c2C#N)cc1 | 23.1 µM (active) | 
O=C1CCCN1c1ccc(S(=O)(=O)Nc2ccc3c(c2)OCCO3)cc1 | 5.59 µM (active) | 
O=C1COc2ccc(C(=O)CSc3nc4ccccc4c(=O)n3-c3ccc(Cl)c(Cl)c3)cc2N1 | 18.4 µM (active) | 
Cc1cc(N/N=C/c2ccc(O)cc2O)nc(-n2nc(C)cc2C)n1 |  | 2.12%
O=C1/C(=C/c2c[nH]c3ccccc23)CCC/C1=C\c1c[nH]c2ccccc12 | 20.6 µM (active) | 
COc1ccc2oc(=O)c(-c3nc4ccccc4o3)cc2c1 | 10.3 µM (active) | 
COc1ccc(-c2csc(NC(=S)NC(=O)/C=C/c3ccco3)n2)cc1Br | 3.14 µM (active) | 
C=CCNC(=S)N/N=C(\C)c1ccc(OC)cc1 |  | -1.31%
CC[N+](C)(C(=O)O)/C(=C\c1ccccc1)c1ccnc2ccccc12 (centres undefined) | 16.4 µM (active) | 
CCOC(=O)N1C/C(=C\c2ccccc2)C(=O)/C(=C/c2ccccc2)C1 | 8.86 µM (active) | 
CCn1c(O)c(/C=N/N=C/c2ccc(OC)cc2)c2cc(C3=NNC(=O)CC3)ccc21 | 13 µM (active) | 
Cc1ccc(C(=O)O)cc1Nc1nc2ccccc2n2nnnc12 |  | -28%
CCN(CC)c1ccc(/C=C/C(=O)c2ccc(Br)cc2)cc1 |  | 26.9%
CC1(C)Cc2c(sc3ncnc(NNC(=S)NCc4ccccc4)c23)CO1 | 12.5 µM (active) | 
COc1ccc(NC(=O)c2cc(-c3ccccc3OC)on2)cc1 | 3.14 µM (active) | 
Cc1cccc(NC(=O)/C=C/c2ccc([N+](=O)[O-])s2)c1 | 14.6 µM (active) | 
COc1cc(S(=O)(=O)Nc2ccccc2N2CCCCC2)ccc1NC(C)=O | 2.23 µM (active) | 
COc1cc(C(=O)Nc2ccc3c(c2)ncn3C)cc(OC)c1OC | 7.04 µM (active) | 
Cc1ccc(NC(=O)c2ccc(NCc3ccco3)c([N+](=O)[O-])c2)cc1Cl | 14.6 µM (active) | 
